# Laboratory results published in PubChem BioAssay (NCATS).
# Several values for one entry are separate records, joined by “and”; a condition that tells them apart may be missing. Equal entries are not always repeated. Inconclusive results are not listed. Entries that show only a call come without a potency. A number with no mark means an inactive call. Activity calls are given as the source filed them. Unless noted, the call rests on the fitted dose curve; in most records, active means well fitted curve in the direction sought with a large enough effect; inconclusive means small, poorly fitted or top-dose-only effect, or another doubt; inactive means no such curve, though single readings can be large; an effect the other way counts as inactive or inconclusive.
# Columns and labels:
# [1] = target: Cellular tumor antigen p53 (Homo sapiens) (UniProt P04637); assay: Primary qHTS for small molecule compounds that upregulate eGFP-tagged delta133p53alpha (in N-terminal) cells. (AID 2060322); settings: NCI-H358 eGFP-delta133p53alpha fluorescence, 24 h; activation: hits give high values; further: nearly all actives have a fitted effect of over 75% in size; further: potency means the concentration at half of the fitted maximal effect
# Chain of Cellular tumor antigen p53 (Homo sapiens) (P04637 whole entry, looked up): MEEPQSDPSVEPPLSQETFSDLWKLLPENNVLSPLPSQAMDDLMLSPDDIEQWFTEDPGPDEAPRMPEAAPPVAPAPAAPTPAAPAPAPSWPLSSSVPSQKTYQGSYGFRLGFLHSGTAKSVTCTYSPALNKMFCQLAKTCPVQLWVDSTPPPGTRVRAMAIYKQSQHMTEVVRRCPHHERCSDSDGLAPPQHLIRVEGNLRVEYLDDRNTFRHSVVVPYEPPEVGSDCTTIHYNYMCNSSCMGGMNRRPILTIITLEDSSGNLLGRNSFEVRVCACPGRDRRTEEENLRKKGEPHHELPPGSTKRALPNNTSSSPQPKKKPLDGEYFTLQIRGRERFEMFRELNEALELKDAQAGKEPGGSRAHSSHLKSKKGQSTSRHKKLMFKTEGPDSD
# In short: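 NCI-H358 cells pre-induced 24 h with 10 ng/ml doxycycline to express N-terminal eGFP-delta133p53alpha, then dosed 24 h at 37C without doxycycline; fixed, Hoechst-stained, GFP intensity by laser scanning cytometry, normalized to DMSO (0%) and 57.5 uM 5-azacytidine (100%).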
# [2] = target: Aldehyde dehydrogenase, mitochondrial (Homo sapiens) (UniProt P05091); assay: qHTS for Inhibitors of the Aldehyde Dehydrogenase Family (ALDH2) Confirmatory screens (AID 2061303; active means well fitted inhibition curve with a large enough effect; title and protocol of this record describe different tests; further: nearly all actives have a fitted effect of over 45% in size; further: potency means the concentration at half of the fitted maximal effect); settings: ALDH inhibition qHTS; series mostly up to 45.4 µM
# [3] = qHTS for Inhibitors of the Aldehyde Dehydrogenase Family (ALDH1A2, ALDH1A3, ALDH2, ALDH3A1) (AID 2061307); settings: ALDH inhibition qHTS; series mostly up to 50.3 µM; further: nearly all actives have a fitted effect of over 50% in size; on potency: test system not described further here; potency means the concentration at half of the fitted maximal effect
# [4] = target: Aldehyde dehydrogenase, mitochondrial (Homo sapiens) (UniProt P05091); assay: qHTS for Inhibitors of the Aldehyde Dehydrogenase Family (ALDH2) Primary screen (AID 2061308); settings: ALDH2 enzyme inhibition qHTS, 1536-well; series mostly up to 56 µM; further: nearly all actives have a fitted effect of over 55% in size; further: potency means the concentration at half of the fitted maximal effect
# [5] = target: Retinaldehyde dehydrogenase 3 (Homo sapiens) (UniProt P47895); assay: qHTS for Inhibitors of the Aldehyde Dehydrogenase Family (ALDH1A3) Confirmatory screens (AID 2061311); settings: ALDH inhibition qHTS; series mostly up to 46 µM; further: nearly all actives have a fitted effect of over 60% in size; further: potency means the concentration at half of the fitted maximal effect
# [6] = target: Retinaldehyde dehydrogenase 3 (Homo sapiens) (UniProt P47895); assay: qHTS for Inhibitors of the Aldehyde Dehydrogenase Family (ALDH1A3) Validation screen (AID 2061312); settings: ALDH1A3 enzyme inhibition qHTS validation, fluorescence; series mostly up to 84.7 µM; further: nearly all actives have a fitted effect of over 45% in size; further: potency means the concentration at half of the fitted maximal effect
# [7] = target: Retinal dehydrogenase 2 (Homo sapiens) (UniProt O94788); assay: qHTS for Inhibitors of the Aldehyde Dehydrogenase Family (ALDH1A2) Confirmation screens (AID 2061314); settings: ALDH1A2 enzyme inhibition qHTS confirmation; series mostly up to 45.9 µM; further: nearly all actives have a fitted effect of over 65% in size; further: potency means the concentration at half of the fitted maximal effect
# [8] = target: Aldehyde dehydrogenase 1A1 (Homo sapiens) (UniProt P00352); assay: qHTS for Inhibitors of the Aldehyde Dehydrogenase Family (ALDH1A1) Confirmatory screens (AID 2061316); settings: ALDH inhibition qHTS; series mostly up to 47.3 µM; further: nearly all actives have a fitted effect of over 65% in size; further: potency means the concentration at half of the fitted maximal effect
# [9] = target: Retinaldehyde dehydrogenase 3 (Homo sapiens) (UniProt P47895); assay: qHTS for Inhibitors of the Aldehyde Dehydrogenase Family (ALDH1A3) Primary screen (AID 2061315); settings: ALDH inhibition qHTS; series mostly up to 56 µM; further: potency means the concentration at half of the fitted maximal effect
# [10] = BET inhibitor-based combinations targeting novel dependencies in MECOM-rearranged (r) AML: SET-2 cell line (AID 2202231); settings: SET-2 AML cells viability, CellTiter-Glo luminescence, 48 h; viability: hits give low values, concentration not given here; further: nearly all actives have a fitted effect of over 35% in size; further: potency means the concentration at half of the fitted maximal effect
# In short: (§1)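 Cells were plated at 500 per well and exposed to an 11-point dose series of each drug for 48 hr. Viability was measured by CellTiter-Glo luminescence, normalized to DMSO and empty-well controls, and summarized as AUC and per-cell-line Z-AUC.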
# [11] = BET inhibitor-based combinations targeting novel dependencies in MECOM-rearranged (r) AML: MV-4-11 cell line (AID 2202233); settings: MV-4-11 AML viability, CellTiter-Glo luminescence, 48 h; series mostly up to 46 µM; further: nearly all actives have a fitted effect of over 45% in size; further: potency means the concentration at half of the fitted maximal effect
# In short: (§2)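 Activity is given as area under the curve and as Z-AUC, mean-centred within each cell line. It comes from 11-point dose curves normalized to DMSO and empty wells. CellTiter-Glo luminescence was read after 48 hr drug exposure of 500 cells/well.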
# [12] = BET inhibitor-based combinations targeting novel dependencies in MECOM-rearranged (r) AML: UCSD-AML1 cell line (AID 2202235); settings: UCSD-AML1 AML cells viability, CellTiter-Glo, 48 h; series mostly up to 46 µM; further: nearly all actives have a fitted effect of over 40% in size; further: potency means the concentration at half of the fitted maximal effect
# In short: as §2
# [13] = BET inhibitor-based combinations targeting novel dependencies in MECOM-rearranged (r) AML: AML-191 cell line (AID 2202236; further: nearly all actives have a fitted effect of over 35% in size; further: potency means the concentration at half of the fitted maximal effect); settings: AML-191 viability, CellTiter-Glo luminescence, 48 h; series mostly up to 46 µM
# In short: as §1
# [14] = BET inhibitor-based combinations targeting novel dependencies in MECOM-rearranged (r) AML: AML-194 cell line (AID 2202237; further: nearly all actives have a fitted effect of over 40% in size; further: potency means the concentration at half of the fitted maximal effect); settings: AML-194 (MECOM-r AML) viability, CellTiter-Glo, 48 h; series mostly up to 46 µM
# In short: as §1
# [15] = BET inhibitor-based combinations targeting novel dependencies in MECOM-rearranged (r) AML: OCI-AML3 cell line (AID 2202232); settings: CellTiter-Glo luminescence, 48 h; Potency: OCI-AML3 viability; series mostly up to 46 µM; further: nearly all actives have a fitted effect of over 35% in size
# In short: as §1
# [16] = BET inhibitor-based combinations targeting novel dependencies in MECOM-rearranged (r) AML: HNT-34 cell line (AID 2202234); settings: HNT-34 AML viability, CellTiter-Glo luminescence, 48 h; series mostly up to 46 µM; further: nearly all actives have a fitted effect of over 35% in size
# In short: as §2
smiles,measurement,setting,value
Cc1ccc(S(=O)(=O)c2ccc([N+](=O)[O-])o2)cc1,Potency,[1],8.49 µM (active)
same,Potency,[2],1.59 µM (active)
same,Potency,[3],0.708 µM (active)
same,Potency,[4],0.562 µM (active)
same,Potency,[5],11.2 µM (active)
same,Potency,[6],1.41 µM (active)
same,Potency,[7],3.98 µM (active)
same,Potency,[8],0.504 µM (active)
COC(=O)[C@@]1(c2ccc(C)cc2)C[C@H]1CN1CCC(O)(c2ccccc2)CC1,activation,[1],0.477%
same,Potency,[2],inactive
same,Potency,[3],inactive
same,Potency,[4],inactive
same,Potency,[5],inactive
same,Potency,[6],inactive
same,Potency,[7],inactive
same,Potency,[9],inactive
same,Potency,[8],inactive
NC(=O)[C@H]1CCS[C@@H]2C[C@]3(CCCN3C(=O)Cc3ccc(NC(=O)COc4ccc(Cl)cc4Cl)cc3)C(=O)N12,activation,[1],19%
same,Potency,[2],inactive
same,Potency,[3],inactive
same,Potency,[4],inactive
same,Potency,[5],inactive
same,Potency,[6],inactive
same,Potency,[7],inactive
same,Potency,[9],inactive
same,Potency,[8],inactive
same,Potency,[10],14.8 µM (active)
same,Potency,[11],7.42 µM (active)
same,Potency,[12],7.42 µM (active)
same,Potency,[13],5.25 µM (active)
same,Potency,[14],6.61 µM (active)
N#Cc1ccc(-c2cnc3[nH]cc(NC(=O)c4cccnc4)c3c2)cc1,activation,[1],-4.46%
same,Potency,[2],3.57 µM (active)
same,Potency,[3],1.59 µM (active)
same,Potency,[4],inactive
same,Potency,[5],3.16 µM (active)
same,Potency,[7],2.83 µM (active)
same,Potency,[9],inactive
same,Potency,[8],12.7 µM (active)
N#Cc1ccc(C(=O)N2CCC3(CC2)N=C(N)c2c(F)ccc(F)c2N3)cn1,activation,[1],6.21%
same,Potency,[2],inactive
same,Potency,[3],inactive
same,Potency,[4],inactive
same,Potency,[5],inactive
same,Potency,[6],inactive
same,Potency,[7],inactive
same,Potency,[9],inactive
same,Potency,[8],inactive
NC(N)=NCCC[C@H](NC(=O)c1sccc1NS(=O)(=O)c1cccc2nsnc12)C(=O)O,activation,[1],-11.5%
same,Potency,[2],inactive
same,Potency,[3],inactive
same,Potency,[4],inactive
same,Potency,[5],inactive
same,Potency,[6],inactive
same,Potency,[7],inactive
same,Potency,[9],inactive
same,Potency,[8],inactive
CCC(C)C(N)C(=O)NCCN1CCOCC1 (centres undefined),activation,[1],23%
same,Potency,[2],inactive
same,Potency,[3],inactive
same,Potency,[4],inactive
same,Potency,[5],inactive
same,Potency,[7],inactive
same,Potency,[9],inactive
same,Potency,[8],inactive
N#Cc1ccc(O[C@@H]2c3ccccc3C[C@H]2N2CCC[C@@H](N)C2)c(Cl)c1,Potency,[1],30.1 µM (active)
same,Potency,[2],inactive
same,Potency,[3],inactive
same,Potency,[4],inactive
same,Potency,[5],inactive
same,Potency,[7],inactive
same,Potency,[9],inactive
O=C(O)c1cccc(-c2noc(-c3ccccc3F)n2)c1,activation,[1],19.2% and 2.33% and 1.9%
same,Potency,[2],inactive
same,Potency,[3],0.302 µM (active)
same,Potency,[4],inactive
same,Potency,[5],0.159 µM (active)
same,Potency,[7],inactive
same,Potency,[9],0.316 µM (active)
same,Potency,[10],20.9 µM (active)
same,Potency,[12],18.6 µM (active)
same,Potency,[13],20.9 µM (active)
N[C@@]1(C(=O)O)CC[C@H]2[C@H](C(=O)O)[C@H]21,activation,[1],-12.3%
same,Potency,[2],inactive
same,Potency,[3],inactive
same,Potency,[4],inactive
same,Potency,[5],inactive
same,Potency,[7],inactive
same,Potency,[9],inactive
same,Potency,[8],inactive
CC1(C)C[C@H]2C=C(C=O)[C@]3(C(=O)O)C[C@]3(C)[C@H]2C1,activation,[1],18.8%
same,Potency,[2],inactive
same,Potency,[3],inactive
same,Potency,[4],inactive
same,Potency,[5],inactive
same,Potency,[7],inactive
same,Potency,[9],inactive
same,Potency,[8],inactive
Cc1cc(Cl)ccc1COc1ccnn1-c1cc(C(=O)O)ccn1,activation,[1],5.67%
same,Potency,[2],inactive
same,Potency,[3],inactive
same,Potency,[4],inactive
same,Potency,[5],inactive
same,Potency,[7],inactive
same,Potency,[9],inactive
O=c1cc(CN2CCOCC2)occ1OCCCCCSc1ccnc2cc(C(F)(F)F)ccc12,activation,[1],-4.65% and 8.33%
same,Potency,[2],inactive
same,Potency,[3],22.5 µM (active)
same,Potency,[4],inactive
same,Potency,[5],inactive
same,Potency,[7],inactive
same,Potency,[9],inactive
same,Potency,[15],inactive
same,Potency,[12],inactive
CC/C=C\[C@H](O)[C@H](O)C1=C(C)C(=O)[C@]2(O1)C(=O)N[C@@](O)(C(=O)c1ccccc1)[C@@H]2O,activation,[1],-14.5%
same,Potency,[2],inactive
same,Potency,[3],inactive
same,Potency,[4],inactive
same,Potency,[5],inactive
same,Potency,[7],inactive
same,Potency,[9],inactive
CC(C)(CC(=O)N1CCCC1)NCC(=O)N1C[C@@H](F)C[C@H]1C#N,activation,[1],0.333%
same,Potency,[2],inactive
same,Potency,[3],inactive
same,Potency,[4],inactive
same,Potency,[5],inactive
same,Potency,[7],inactive
same,Potency,[9],inactive
same,Potency,[8],inactive
CC(O)(C#Cc1ccc2c(c1)N(c1nc(N)ncc1Cl)CC2)c1nccs1 (centres undefined),activation,[1],-1.22%
same,Potency,[2],inactive
same,Potency,[3],inactive
same,Potency,[4],inactive
same,Potency,[5],inactive
same,Potency,[7],inactive
same,Potency,[9],inactive
same,Potency,[12],inactive
COC(=O)[C@]1(Cc2ccc(O)c(CC=C(C)C)c2)OC(=O)C(O)=C1c1ccc(O)cc1,activation,[1],1.53%
same,Potency,[2],inactive
same,Potency,[3],inactive
same,Potency,[4],inactive
same,Potency,[5],12.3 µM (active)
same,Potency,[7],inactive
OC[C@H]1O[C@@H](n2cnc3c2NC=NC[C@H]3O)C[C@@H]1O,activation,[1],-7.16%
same,Potency,[2],inactive
same,Potency,[3],inactive
same,Potency,[4],inactive
same,Potency,[5],inactive
same,Potency,[6],inactive
same,Potency,[7],inactive
same,Potency,[9],inactive
same,Potency,[8],inactive
same,viability,[10],108%
same,Potency,[15],inactive
same,Potency,[11],inactive
same,Potency,[16],inactive
same,Potency,[12],inactive
same,Potency,[13],inactive
same,Potency,[14],inactive
